Experimental data: the supplement of paper PMC6555819

Key:
Test in all cases: PBM binding z-score (relative to random genomic background probes); higher = stronger binding; sequences stand for … in GC…GCGATTGACAGCGTAGAATGAAGG
[1] = system: PPARg:RXRa DBDmut IVT, anti-RXR (DBD mutation: RXRa K156A/R161A, NR concentration 270 nM, RXRa partner concentration 90 nM)
Summary of the method: (§1)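 Probes were double-stranded and carried 34-nt variable regions with direct-repeat seeds, single-nucleotide variants, half-site ablations and random human genomic background sequences, printed on custom Agilent 4×180K protein-binding microarrays. Arrays were incubated 1 h with ligand-free nuclear receptor dimers in PBS pH 7.4, 2% milk, 0.02% Triton X-100, 1 mM DTT, 0.2 mg/mL BSA and 0.4 mg/ml salmon testes DNA. Antibodies against each partner (one per run) detected binding, and scanned fluorescence was regression-normalized. Binding z-scores use the random background probes as reference.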

[2] = system: PPARg:RXRa IVT, anti-PPARg (NR concentration 270 nM, RXRa partner concentration 90 nM)
Summary of the method: as §1

[3] = system: PPARg DBDmut:RXRa IVT, anti-PPARg (DBD mutation: PPARg1 K132A/R137A, NR concentration 270 nM, RXRa partner concentration 90 nM)
Summary of the method: as §1

[4] = system: PPARg DBDmut IVT, anti-PPARg (DBD mutation: PPARg1 K132A/R137A, NR concentration 270 nM)
Summary of the method: as §1

[5] = system: PPARg homodimer (NR concentration 180 nM)
Summary of the method: as §1

[6] = system: PXR:RXRa (NR concentration 270 nM, RXRa partner concentration 90 nM)
Summary of the method: as §1

[7] = system: PXR homodimer (NR concentration 270 nM)
Summary of the method: as §1

[8] = system: RARa:RXR (NR concentration 270 nM, RXRa partner concentration 90 nM)
Summary of the method: as §1

[9] = system: RARa homodimer (NR concentration 270 nM)
Summary of the method: as §1

[10] = system: RARb:RXRa (NR concentration 270 nM, RXRa partner concentration 90 nM)
Summary of the method: as §1

Sequence	PBM binding z-score [1]	PBM binding z-score [2]	PBM binding z-score [3]	PBM binding z-score [4]	PBM binding z-score [5]	PBM binding z-score [6]	PBM binding z-score [7]	PBM binding z-score [8]	PBM binding z-score [9]	PBM binding z-score [10]
TGTGCTAGGTCAACGATGGTCAGCTAATCTGCTA	2.94	4.09	0.203	0.0393	1.1	1.4	-0.379	1.85	-0.241	4.15
CTACCAAGGTGAACAAGGCCGTTGATTACTATTC	2.3	2.16	0.257	-0.28	0.346	0.327	0.451	0.868	-0.304	1.59
TAGCCTAGGTCAGATCGGGCCGGTATACGCTATA	0.592	1.34	-0.27	-0.214	0.114	0.345	-0.722	0.515	-0.746	2.98
GCTGCTAGGTCAGGTTTGTCAGCTAACGGGTACG	3.26	1.92	-0.625	-0.587	0.518	0.229	-0.27	0.51	-0.0516	2.95
CCTACTGGGCCACGAAAGGTCAATGATTCAGTGA	5.81	6.07	0.295	-0.781	2.45	4.54	0.206	4.68	0.747	4.09
TAGCCAAGGTCATTGGGCCAGTATAGTACGCATC	2.26	4.14	1	0.266	2.22	4.33	1.15	4.03	0.395	5.01
TCTTGTAGATCAAGCAGGTTAACAAAGCCTGAGT	1.57	0.741	0.45	0.44	0.0405	0.699	0.326	0.629	-0.263	0.298
GCTAGCAGGCCACTTGGGTCACTCAATGACGGGC	1.43	1.32	-1.04	-0.967	-0.431	0.269	-0.237	0.575	-0.207	1.34
GGAACGAGGGCAAGTTGAAAGCAGAGTTTGATGG	3.88	2.91	-0.0232	-0.635	0.201	0.652	0.377	0.519	-0.328	2.53
TAGCCTAGGTCATGCAGGGGCCAGTATAGAAAGC	1.42	2.59	-0.359	-0.442	1.36	2.18	-0.721	3.39	-0.25	3.85
GGAACGAGGGCTAAGTTGATAGCATCTGTCGACG	0.209	0.114	0.146	-0.476	-0.2	-0.47	-0.382	-0.0692	-0.234	0.086
ATCTCTAGGTAAGACTCAGTTGAGTGAAGAACGC	1.79	0.839	0.212	0.517	0.307	-0.135	0.188	-0.38	0.696	0.11
CGAACCAGGGCATGAGTTGATAGCAAATGCCGAT	2.9	2.29	-0.69	0.106	0.228	-0.0525	-0.0221	-0.0885	-0.263	1.02
TTACCAAGGTGATCTGAGGTCGTTGATCCAACTC	0.904	1.97	0.232	-0.0515	1.46	5.06	1.41	2.02	0.209	1.55
TCATAAAGGTAAATGCTAGGTGAAAGTCCGATCT	3.32	1.59	0.692	0.518	1.01	0.647	0.218	1.36	0.932	1.04
GCTACAGGGTCAAGGCCAGAGTACGCGTATTGAT	2.54	3.15	-0.313	0.11	2.84	4	0.0658	4.7	0.58	4.59
TAGCCTCGGTCATGGGCCAGTATACCACGCGAAC	-0.58	0.53	-0.301	-1	-0.0918	-0.176	-0.497	0.0375	-0.653	2.42
TAGCCTAGGTCATGAGGGCCAGTATAGTGTCGGC	2.17	3.05	0.44	-0.29	0.909	1.6	-0.521	2.56	-0.556	3.8
ACTCGGAGGACCAAGGTCAGAGCTACGCCAGTGA	-0.502	0.431	-1.19	-0.608	1.18	1.34	0.0514	1.88	-0.14	2.86
ATATGTAGGGTACATCCGGGTCATTCAGGCTATG	5.82	6.25	2.33	1.87	1.74	4.11	9.27	3.12	0.779	1.73
ATCTGTAGGTAAGACTCAGTTCAGTGAAGAACGC	1.14	0.619	1.11	1.11	0.0779	1.18	1.28	0.421	0.498	0.161
TCTAGCAGGCCTGAGGGTCACTCAAGAGGTACGG	0.475	-0.212	-2.08	-1.13	0.706	1.92	-0.465	2.85	-0.571	2.12
ATCTCTAGGTACCCAAGTTCAGTGAATGCCGAAC	0.72	1.02	0.772	0.793	0.883	1.76	1.62	0.698	0.262	1
TCAGACAGGTGCAGGTAACTCAGGTACGCAGTCG	1.83	-0.017	-0.24	-0.576	-0.207	0.426	-0.203	0.659	-0.372	0.311

Sequence	PBM binding z-score [1]	PBM binding z-score [2]	PBM binding z-score [3]	PBM binding z-score [4]	PBM binding z-score [5]	PBM binding z-score [6]	PBM binding z-score [7]	PBM binding z-score [8]	PBM binding z-score [9]	PBM binding z-score [10]
ATACTAAGGTGATCGTGAGGTCGTTGATACTAAC	1.4	1.73	0.74	1.39	1.65	3.74	1.93	2.88	0.716	1.77
CCTTATGGGTCACGAGGTTATAGCACGACGAGCG	6.86	7.13	2.07	2.59	3.76	3.9	0.436	5.4	0.87	4.43
CGTCCAATGTCAGAGAGGTCAGTGAATGCCGAGT	0.575	1.22	-0.469	-0.584	3.15	3.48	2.28	3.16	1.47	3.42
CCGACTGGGGCACAAGGTTACCATAAGCCAGCCC	3.82	4.45	-0.334	-0.282	1.62	0.226	-0.93	0.828	-0.242	1.46
ACTAGTTGGTCAGTTGAGGTCACACACAATTCGG	1.58	2.98	1.37	0.982	3.72	5.67	2.39	4.98	1.56	3.54
CGTCCAAGGTTAATGCTAGGTCAGTGAAAGCATT	1.24	1.56	0.173	-0.333	1.1	1.81	0.209	2.86	-0.141	2.83
CCTTACGGGTCAAGGTTATAGTACGGGTGGTACG	1.4	3.68	0.554	-0.326	2.79	3.75	0.673	4.68	1.47	4.18
CCGACTGGGGCATAAGGTTACGATAAGCCAGCCC	2.87	3.37	-0.323	-1.04	1.02	0.614	-0.423	1.66	-0.594	1.77
CCAGACAGCTGAGAAGGTAACTCAGCCTCGATTA	-0.628	-0.629	-0.497	-0.867	0.219	-0.733	0.0352	-0.488	-0.132	-1.71
GCTATTAGTTGAAAGGGCATCCGAATGATTCTCG	0.6	0.576	0.336	0.482	1.17	0.67	0.374	1.21	0.477	1.65
TAGCCCAGGTCATGCGGGCCAGTATAGTGTCGGC	0.638	2.57	-0.0508	-0.838	0.868	2.52	0.093	3.04	-0.161	3.74
GCTCGGAAGACAAGGTCAGAGCTTTGTCCGTAGA	0.0129	0.063	-0.999	-2.1	0.392	1.41	-0.453	1.9	-0.69	2.58
AGTCAAAGTTTAGGACGAGGTAACGTAAAGCACG	-0.369	0.311	0.476	0.0826	0.281	0.168	-0.0643	0.219	0.258	1.41
TCTGCTAGGTCAACGACGGTCAGCTAATCTGCTA	3.89	3.94	0.0425	0.346	0.772	2.08	-0.714	2.4	-1.12	4.13
CCTGCTAGGCCAATGGTCAGCTAAAGCAGCTCGC	0.832	0.413	-1.62	-1.52	-0.65	-0.919	-0.736	-0.768	-0.677	0.755
CCTAGCAGGCCAATCTGGGACACTCAAGGCTTGA	3.13	2.73	-0.765	-0.94	-0.694	-0.828	-0.916	-0.753	-0.862	0.0896
CCGAGTGGGGCATAAGGTTACCATAAGCCAGCCC	2.28	2.81	-1.47	-1.33	0.587	0.569	-0.243	1.27	-0.802	1.35
TTACCAAGGTGAAAGGTCGATGATGCACGCCTTG	2.4	4.78	0.899	1.64	2.36	3.08	-0.143	4.99	0.188	2.98
CCTTCTGGGCCATCAGGTCATTGATATCAACGTT	4.77	5.03	0.4	0.236	1.37	1.64	0.618	2.31	0.159	2.28
TTACCAAGGTGAGCTGAGGCCGTTGATCCAACTC	0.88	1.24	-0.955	-0.387	-0.831	2.17	-0.968	1.15	-1.4	1.09
TCTCGGAGGACACGAAGATCAGAGCTTTCCAGAG	1.06	-0.251	-1.11	-0.408	-0.646	-0.151	-0.592	0.08	-0.514	1.21
CCAGACAGGTTAAAGGTAACTCAGTCTGGTACGC	0.728	1.86	-0.35	-0.757	1.24	2.15	-0.196	3.52	0.287	1.69
GCTGCTAGGTGAACTGATGGTCAGCTAAAGCTCG	3.85	2.6	-0.641	-1.06	-0.326	-0.0218	-0.684	0.388	-1.4	0.944
AATTACGGGTCAACGAGGTTATAGCACGCGTATA	3.6	5.01	2.85	2.31	3.16	5.27	3.27	5.49	1.87	4.27
